Screening results as filed in PubChem BioAssay.
Only some compounds are listed: those with a hit (about 2.6% of all), similar ones and a draw of the others.
TROY signal inh = inhibitors of TROY-dependent NF-kB signaling | Q293 LMP1-TROYcd NF-kB luciferase reporter, 4 h | inhibition, % at 10 µM | 0.98% of 360,000 active;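 active means compounds whose plate-normalised and pattern-corrected inhibition of the luciferase reporter signal at the single screening dose is 50% or more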
HSP90 refold inh = blocks HSP90-mediated luciferase refolding in reticulocyte lysate | Rabbit reticulocyte lysate, luciferase refolding luminescence, 3 h | inhibition, % at 5.6 µM | 0.91% of 290,000 active;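 active means inhibition above the screen-wide mean plus 3 SD, computed separately per campaign, cut at about 16% in these data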;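 further: 0% = DMSO wells and 100% = 60 µM geldanamycin wells; inhibitors lower the luminescence because luciferase stays unfolded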
LGR2 antag = blocks bursicon-induced cAMP signaling via Drosophila LGR2. HEK293 LGR2, CRE-luciferase, bursicon-stimulated, 4 h. inhibition, % at 9.99 µM. 0.35% of 380,000 active. AID 720647;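 active means drop in luminescence signal, shown as inhibition above about 50% in the replicate tests, limit read from the data, passing the limit was not always enough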;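 further: agonist challenge used bursicon conditioned medium at about half maximal strength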
LMP1 NFkB inh = reduces LMP1-driven NF-kappaB luciferase signal | inhibition, % at 12.5 µM | 0.69% of 350,000 active | LMP1-induced NF-kappaB luciferase reporter cells, luminescence; in the data active means inhibition above about 41%;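 further: 0% = neutral control wells and 100% = reference inhibitor control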
aDG glyco act = increases alpha dystroglycan glycosylation | 0.22% of 360,000 active | activation, % at 10 µM | Pro5-aDG cells, alpha-DG glycosylation AlphaScreen (IIH6); 0% Pro5, 100% B10-LARGE cell signal;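 active means activation of at least 8% versus controls, or a plate z-score of at least 8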;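 further: Pro5 are CHO cells carrying HIG-tagged alpha-DG that lacks glycosylation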
TWEAK-Fn14 inh = blocks TWEAK-Fn14 interaction in a reporter cell assay | TWEAK-stimulated Fn14 reporter cells, luciferase luminescence, 8 h | inhibition, % at 10 µM | 2% of 360,000 active | AID 1159606; in the data active means inhibition above about 50%
* hit, by the source's call; . = not tested or not shown.

SMILES	TROY signal inh	HSP90 refold inh	LGR2 antag	LMP1 NFkB inh	aDG glyco act	TWEAK-Fn14 inh
Nc1cc(N)cc(-c2nc3ccccc3o2)c1	25	.	-6	-4	0	82*
O=C(C[C@@H]1C[C@@H]2c3cc(NC(=O)CC4CC4)ccc3O[C@@H]2[C@H](CO)O1)NCc1ccc(Cl)cc1	.	.	1	.	.	.
FC(F)(F)c1nc2nc(Cl)c(Cl)nc2[nH]1	4	.	5	-1	0	9
CC(C)c1ccc(NC(=O)Nc2nc(C(N)C(C)C)cs2)cc1 (stereo not drawn)	5	.	9	.	0	0
COc1ccc(/C=C2\SC(=O)N(CCCC(=O)Nc3ccc(C(=O)O)cc3)C2=O)cc1	73*	.	0	50*	0	83*
CC(=O)NC1CC2CCCC(C1)N2S(=O)(=O)c1cccc(F)c1 (stereo not drawn)	0	2	.	2	0	104*
CO[C@@H]1CN(C)C(=O)c2cc(NS(C)(=O)=O)ccc2OC[C@@H](C)N(CCC(F)(F)F)C[C@@H]1C	.	.	-2	.	.	.
Cc1ccc2ncnc(NCCC(=O)O)c2c1	-1	3	.	6	0	12
O=S1(=O)C=C(Sc2nc3cc(Cl)ccc3o2)c2ccccc21	28	-3	.	-9	0	64*
COC(=O)Nc1nc2c(s1)CCCC2	-43	4	.	-11	0	-8
Cc1sc(NC(=O)/C=C/c2ccc3c(c2)OCO3)nc1-c1ccccc1	27	-1	4	6	1	88*
Cn1c(C(=O)OCC(=O)NCCc2ccccc2)cc2sccc21	-4	-2	3	-4	0	53*
CCOC(=O)c1c(C)oc2c1C(=O)c1ccccc1C2=O	0	7	7	3	9.7*	6
Cc1ccc(OCC(=O)NCCNC(=O)c2ccco2)cc1C	-4	-3	-3	2	0	52*
CCCN1C[C@H](C)[C@@H](OC)CN(C)C(=O)c2cc(NC(=O)Nc3c(C)noc3C)ccc2OC[C@H]1C	.	.	10	.	.	.
Oc1ccc(-c2n[nH]c(C(F)(F)F)c2-c2ccccc2)c(O)c1	31	1	4	7	3	56*
CCOCCOC(=O)C1=C(C)N(C)C(=O)NC1c1ccccc1Cl (stereo not drawn)	.	-4	.	3	0	53*
CC1(C)Nc2ccccc2C(=O)N1NC(=O)c1ccccc1	-4	0	5	-2	0	7
CCc1nc(NCC2CCCN2CC)c2nnn(Cc3ccccc3F)c2n1 (stereo not drawn)	-20	-2	.	0	0	69*
O=C(c1ccc(S(=O)(=O)c2ccccc2Cl)c([N+](=O)[O-])c1)N1CCCCCC1	25	2	4	10	2	66*
NC(=S)Cc1nc2n(n1)Cc1ccccc1-2	-3	3	2	3	0	21
Cc1ccc(S(=O)(=O)Nc2ccc3c(c2)C(=O)N([C@@H](C)CO)C[C@@H](C)[C@@H](CN(C)S(=O)(=O)c2ccc(F)cc2)OCCCC[C@@H](C)O3)cc1	.	.	-11	.	.	.
CC1(C(=O)Nc2ccc3c(c2)OCCO3)CCN1C(=O)C1(c2ccc(Cl)cc2)CCC1 (stereo not drawn)	10	.	11	.	0	2
CCOC(=O)c1ccc(NC(=O)C2CCCN(S(=O)(=O)c3ccc(F)cc3)C2)cc1 (stereo not drawn)	45	-1	.	18	0	58*
O=C1COc2cc(S(=O)(=O)CCC(=O)N3CCCCC3)c(Cl)cc2N1	3	-3	8	-2	0	98*
SMILES	TROY signal inh	HSP90 refold inh	LGR2 antag	LMP1 NFkB inh	aDG glyco act	TWEAK-Fn14 inh
CC(=O)c1ccc(NC(=O)COC(=O)c2c3c(nc4ccccc24)/C(=C\c2cccs2)CCC3)cc1	16	0	22	-4	0	57*
Cc1cccc(/C=N/NC(=O)c2ccccc2OCc2cccc(Br)c2)n1	20	6	9	30	0	77*
COc1cccc(N2CCN(CC(=O)NC3=Nc4ccccc4N=C(C)C3c3ccccc3)CC2)c1 (stereo not drawn)	-3	4	-1	24	0	-5
CCOC(=O)c1c(-c2ccc(C)o2)csc1NC(=O)CN1CCN(CC)CC1	11	3	.	-8	0	-5
O=C(c1ccncc1)N1CCc2ccccc2C1	2	-3	-1	1	0	4
Cc1ccc(CNC(=S)NCc2ccncc2)cc1	28	4	31	-4	0	14
NC(=O)NC(=O)COC(=O)CCCSc1nc2ccccc2s1	39	8	-5	-6	0	61*
CCOc1ccc(-c2ccc(SCC(=O)Nc3nnc(CC)s3)nn2)cc1	-55	-6	2	2	0	12
Cc1ccc(C)c(N2CCN(C(=O)c3ccc(CS(=O)(=O)c4ccccc4C)o3)CC2)c1	12	1	.	6	0	55*
Cc1ccccc1C(=O)N1CCN(c2ccc(NC(=O)c3ccco3)cc2Cl)CC1	34	-2	.	51*	0	-22
CC1CCN(c2ccc3c(c2)S(=O)(=O)c2cccc(C(=O)NC[C@@H]4CCCO4)c2C3=O)CC1	-18	.	1	1	-1	6
COC(=O)c1c(-c2ccc(C)cc2)csc1NC(=O)Cc1ccc(OC)c(OC)c1	42	6	7	6	1	57*
Cc1cc(C)c2nc(C(F)(F)F)c(C#N)c(N)c2c1	22	-3	.	40	0	70*
COc1ccccc1C=Cc1ccnc2ccccc12	4	.	-10	6	0	23
O=C(O)c1ccc2c(c1)C(=O)/C(=C\c1ccco1)C2=O	4	12	-4	-4	0	7
CCC(C)N(CC(=O)Nc1cccc(C)c1C)C(=O)CCl (stereo not drawn)	8	6	.	37	0	60*
C[C@H](CO)N1C[C@H](C)[C@@H](CN(C)S(=O)(=O)c2ccccc2)Oc2ncc(C#CCN(C)C)cc2C1=O	.	.	-8	.	.	.
CCN(CC(O)CON=C1c2ccccc2-c2ccccc21)S(=O)(=O)c1ccc(Cl)cc1 (stereo not drawn)	13	0	11	-5	0	63*
C/C=C/c1cnc2c(c1)C(=O)N([C@H](C)CO)C[C@@H](C)[C@H](CN(C)Cc1ccccc1)O2	.	.	4	.	.	.
CCCCOc1ccc(S(N)(=O)=O)cc1	-14	0	.	-22	0	-16
